# From PubChem BioAssay (NCATS)
# Inconclusive results are not listed. Activity calls are given as the source filed them. Calls come from the whole dose curve.
# Experiment: Confirmatory qHTS to identify inhibitors of SARS-CoV-2 cell entry (AID 1645844); note: nearly all actives have a fitted effect of over 45% in size
# Conditions: SARS-CoV-2 pseudotyped particle cell entry, luciferase; series mostly up to 57.2 µM
# Summary of the method: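 Luminescence entry read-out after 48 h: spike-pseudotyped MLV particles (Wuhan-Hu-1, 19-aa C-terminal truncation) added to compound-pretreated (1 h) HEK293-ACE2 cells; Data were normalised to bald PP and spike PP wells.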
# Potency is the fitted concentration of half-maximal effect.
row,Structure (SMILES),Potency
1,COC(=O)Nc1ccc(-c2nc(N3CCOCC3)c3cnn(C4CCN(Cc5cccnc5)CC4)c3n2)cc1,5.41 µM (active)
2,COc1ccc(Nc2cc(-c3cnc(N)nc3)nc(N3CCOCC3)n2)cn1,0.341 µM (active)
3,Cc1ccc2nc(NCCN)c3ncc(C)n3c2c1,19.2 µM (active)

# Experiment: Cytotoxicity counterscreen for inhibitors of SARS-CoV-2 cell entry (AID 1645845); note: nearly all actives have a fitted effect of over 50% in size
# Conditions: cell viability (SARS-CoV-2 entry assay cells); series mostly up to 57.1 µM
# Summary of the method: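 ATP-content luminescence (ATPLite 1step, 15 min RT) read after 48 h compound exposure of Expi293F cells stably expressing human ACE2; normalized to cells-only wells and media-only wells.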
Structure (SMILES),Potency,outcome
C[C@H](CCC(=O)O)[C@H]1CC[C@H]2[C@H]3[C@@H](CC[C@]12C)[C@@]1(C)CC[C@@H](O)C[C@H]1C[C@@H]3O,inactive,–
CNC(=O)c1c(F)cccc1Nc1nc(Nc2cc3c(cc2OC)CCN3C(=O)CN(C)C)nc2[nH]ccc12,inactive,–
C[S+](C)CCC(N)C(=O)O (configuration not stated),inactive,–
O=C1c2ccccc2-c2n[nH]c3cccc1c23,inactive,–
O=C(O)CCCCCC(=O)NN=C1CCCC1,inactive,–
CCN(CC)CCNC(=O)c1ccc2nc(-c3ccccc3)c(-c3ccc(CN4CCC(n5c(=O)[nH]c6ccccc65)CC4)cc3)nc2c1,5.62 µM (active),–
CC(C)C[C@H](CC(=O)O)C(=O)N[C@@H](Cc1c[nH]c2ccccc12)C(=O)N[C@@H](C)c1ccccc1,inactive,–
CCNc1cc(NC2CCC(O)CC2)nc(Nc2ccc3c(ccn3Cc3ccccc3)c2)n1 (configuration not stated),inactive,–
Cc1ccc2nc(NC(=O)CSc3nc4c(c(=O)n3-c3ccccc3)SCC4)sc2c1,inactive,–
Cn1cc(C[C@@H](N)C(=O)O)c2ccccc21,–,inactive [at 11.3 µM]
CC(C)=CC[C@@H](O)C1=CC(=O)c2c(O)ccc(O)c2C1=O,inactive,–
CC(C)C(C)C=CC(C)C1CCC2C3=CC=C4CC(O)CCC4(C)C3CCC21C (configuration not stated),inactive,–
O=C1NC(O)CCN1[C@@H]1O[C@H](CO)[C@H](O)[C@H]1O (some centres not stated),inactive,–
O=C(Nc1ccc(Oc2ccnc3[nH]ccc23)c(F)c1)c1cccn(-c2ccc(F)cc2)c1=O,inactive,–
CCC(C(=O)O)C1CCC(C)C(C(C)C(O)C(C)C(=O)C(CC)C2OC3(C=CC(O)[C@@]4(CC[C@](C)(C5CC[C@@](O)(CC)C(C)O5)O4)O3)C(C)CC2C)O1 (some centres not stated),inactive,–
CCCn1c(=O)c2[nH]c(-c3cnn(Cc4cccc(C(F)(F)F)c4)c3)nc2n(CC)c1=O,inactive,–
Cc1cc(Cl)ccc1OCCCC(=O)NO,inactive,–
N[C@@]1(C(=O)O)CS(=O)(=O)[C@H]2[C@H](C(=O)O)[C@H]21,inactive,–
COc1cc(Nc2ncc(F)c(Nc3ccc4c(n3)N(COP(=O)(O)O)C(=O)C(C)(C)O4)n2)cc(OC)c1OC,inactive,–
CCc1ccc(C(=O)Nc2cc(CN3CCN(C)CC3)cc(C(F)(F)F)c2)cc1C#Cc1cnc2ccnn2c1,31.6 µM (active),–
NC1=N[C@H]2[C@H](CS[C@H]2CCCCC(=O)O)N1,inactive,–
CC(C)C[C@H](NC(=O)CNC(=O)c1cc(Cl)ccc1Cl)B1OC(=O)CC(CC(=O)O)(C(=O)O)O1 (some centres not stated),0.891 µM (active),–
O=C1NC(=O)C(c2cnc3ccccn23)=C1c1cn2c3c(cccc13)CN(C(=O)N1CCOCC1)CC2,inactive,–

# Experiment: Primary qHTS to identify inhibitors of SARS-CoV-2 cell entry (AID 1645846); note: nearly all actives have a fitted effect of over 45% in size
# Conditions: SARS-CoV-2 pseudovirus cell entry assay, luminescence; activity change, negative = inhibition: at 57.1 µM (top of the series) unless noted; series mostly up to 57.1 µM
# Summary of the method: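 Inhibition of spike-mediated entry was scored in human ACE2-transfected Expi293F cells. Particles were MLV-pseudotyped with Wuhan-Hu-1 S carrying a 19-aa C-terminal deletion; signal was luciferase after two days, scaled between spike PP and fusion-protein-free PP.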
Structure (SMILES),"activity change, negative = inhibition",Potency
C[C@H](CCC(=O)O)[C@H]1CC[C@H]2[C@H]3[C@@H](CC[C@]12C)[C@@]1(C)CC[C@@H](O)C[C@H]1C[C@@H]3O,0.336%,–
CNC(=O)c1c(F)cccc1Nc1nc(Nc2cc3c(cc2OC)CCN3C(=O)CN(C)C)nc2[nH]ccc12,–,20 µM (active)
C[S+](C)CCC(N)C(=O)O (configuration not stated),-29.8%,–
O=C(O)CCCCCC(=O)NN=C1CCCC1,-16.8%,–
CCN(CC)CCNC(=O)c1ccc2nc(-c3ccccc3)c(-c3ccc(CN4CCC(n5c(=O)[nH]c6ccccc65)CC4)cc3)nc2c1,–,4.47 µM (active)
Oc1ccc(-c2ccc(-c3cc(Nc4cccc(CNC5CC5)c4)n[nH]3)cc2)c(O)c1,–,10 µM (active)
CC(C)C[C@H](CC(=O)O)C(=O)N[C@@H](Cc1c[nH]c2ccccc12)C(=O)N[C@@H](C)c1ccccc1,-6.02%,–
COC(=O)Nc1ccc(-c2nc(N3CCOCC3)c3cnn(C4CCN(Cc5cccnc5)CC4)c3n2)cc1,–,6.31 µM (active)
COc1cc(F)c(F)c(Nc2ccc(I)cc2F)c1NS(=O)(=O)C1(C[C@H](O)CO)CC1,–,25.1 µM (active)
Cc1ccc2nc(NC(=O)CSc3nc4c(c(=O)n3-c3ccccc3)SCC4)sc2c1,-16.9%,–
Cn1cc(C[C@@H](N)C(=O)O)c2ccccc21,-6.52% [at 11.3 µM],–
CC(C)=CC[C@@H](O)C1=CC(=O)c2c(O)ccc(O)c2C1=O,–,inactive
CC(C)C(C)C=CC(C)C1CCC2C3=CC=C4CC(O)CCC4(C)C3CCC21C (configuration not stated),–,inactive
COc1cc(O)c2c(c1)C1OC1C[C@H](O)[C@H](O)C(=O)C=CC[C@H](C)OC2=O (some centres not stated),–,35.5 µM (active)
O=C1NC(O)CCN1[C@@H]1O[C@H](CO)[C@H](O)[C@H]1O (some centres not stated),-26.7%,–
O=C(Nc1ccc(Oc2ccnc3[nH]ccc23)c(F)c1)c1cccn(-c2ccc(F)cc2)c1=O,-21.9%,–
CCCn1c(=O)c2[nH]c(-c3cnn(Cc4cccc(C(F)(F)F)c4)c3)nc2n(CC)c1=O,-10.8%,–
Cc1cc(Cl)ccc1OCCCC(=O)NO,-10.4%,–
CC(C)c1cc(-c2n[nH]c(=O)n2-c2ccc3c(ccn3C)c2)c(O)cc1O,-96%,–
N[C@@]1(C(=O)O)CS(=O)(=O)[C@H]2[C@H](C(=O)O)[C@H]21,–,inactive
CCc1ccc(C(=O)Nc2cc(CN3CCN(C)CC3)cc(C(F)(F)F)c2)cc1C#Cc1cnc2ccnn2c1,–,22.4 µM (active)
O=C(CCCCCCNC(=O)c1cnc(N(c2ccccc2)c2ccccc2)nc1)NO,–,inactive
NC1=N[C@H]2[C@H](CS[C@H]2CCCCC(=O)O)N1,-19.4% [at 27.1 µM],–
O=C(CCCCCCC(=O)Nc1cccnc1)NO,–,inactive
CC(C)C[C@H](NC(=O)CNC(=O)c1cc(Cl)ccc1Cl)B1OC(=O)CC(CC(=O)O)(C(=O)O)O1 (some centres not stated),-99.4%,–
COc1cc(C(=O)N2CCC(N3CCN(C)CC3)CC2)ccc1Nc1ncc2c(n1)N(C)c1ccccc1C(=O)N2C,–,31.6 µM (active)
